Data as given in publication PMC13541613, “GHT-SELEX demonstrates unexpectedly high intrinsic sequence specificity and complex DNA binding of many human transcription factors”.

Tests used:
Experiment in all cases: HT-SELEX; 20 mM HEPES pH 7, 140 mM KCl, 5 mM NaCl, 1 mM K2HPO4, 2 mM MgSO4, 100 uM EGTA, ZnSO4, 0.1% Tween20; room temperature, 1 h; high values mean tight binding
Conditions in all cases: protein: ivt; tags: eGFP (N-terminal); dsDNA, one strand shown
ZNF721 full-length = ZNF721 full-length (Homo sapiens, UniProt Q8TF20-2 1-923)
In short: (§1)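 The binding signal is a relative k-mer count in selected reads, and higher values mean tighter binding. To obtain these reads, bead-bound tagged transcription factor (full-length or DNA-binding-domain fragment, produced in HEK293 lysate or cell-free extract) was mixed with a randomized 40-base DNA library for 1 h at room temperature in low-stringency HEPES/KCl buffer with Tween20. Bound DNA was recovered by washing and heat elution, PCR-amplified through successive cycles and sequenced on Illumina (~3 million 60 bp reads per sample).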

ZNF721 DBD1 = ZNF721 DBD1 (Homo sapiens, UniProt Q8TF20-2 29-461)
In short: as §1

ZNF721 DBD2 = ZNF721 DBD2 (Homo sapiens, UniProt Q8TF20-2 395-923)
In short: as §1

Chain of ZNF721 full-length (Q8TF20 other isoform, or with tags, fused parts or gaps): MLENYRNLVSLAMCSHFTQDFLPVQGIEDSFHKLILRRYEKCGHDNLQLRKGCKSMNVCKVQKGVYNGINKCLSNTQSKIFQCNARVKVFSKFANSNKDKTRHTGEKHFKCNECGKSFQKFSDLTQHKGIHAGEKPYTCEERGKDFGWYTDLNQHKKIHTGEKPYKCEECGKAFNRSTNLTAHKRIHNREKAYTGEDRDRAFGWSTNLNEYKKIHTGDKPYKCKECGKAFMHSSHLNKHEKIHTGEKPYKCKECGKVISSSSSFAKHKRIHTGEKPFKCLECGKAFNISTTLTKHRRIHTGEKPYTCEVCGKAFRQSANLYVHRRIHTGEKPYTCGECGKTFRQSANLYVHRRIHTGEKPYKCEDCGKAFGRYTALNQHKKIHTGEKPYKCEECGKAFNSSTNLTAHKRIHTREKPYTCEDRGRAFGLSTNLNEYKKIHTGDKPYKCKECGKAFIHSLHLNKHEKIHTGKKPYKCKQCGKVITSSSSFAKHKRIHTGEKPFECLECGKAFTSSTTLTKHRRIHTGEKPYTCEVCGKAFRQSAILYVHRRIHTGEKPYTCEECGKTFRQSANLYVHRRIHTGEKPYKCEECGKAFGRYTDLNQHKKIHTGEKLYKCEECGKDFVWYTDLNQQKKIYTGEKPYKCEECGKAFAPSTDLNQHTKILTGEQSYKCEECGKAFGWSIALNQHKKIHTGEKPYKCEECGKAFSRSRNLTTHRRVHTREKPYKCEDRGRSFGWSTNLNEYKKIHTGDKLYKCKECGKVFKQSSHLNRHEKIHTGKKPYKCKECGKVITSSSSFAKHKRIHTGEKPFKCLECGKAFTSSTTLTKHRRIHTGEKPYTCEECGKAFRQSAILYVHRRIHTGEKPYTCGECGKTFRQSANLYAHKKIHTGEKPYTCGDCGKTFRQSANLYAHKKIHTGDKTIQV
Chain of ZNF721 DBD2 (Q8TF20 383-911): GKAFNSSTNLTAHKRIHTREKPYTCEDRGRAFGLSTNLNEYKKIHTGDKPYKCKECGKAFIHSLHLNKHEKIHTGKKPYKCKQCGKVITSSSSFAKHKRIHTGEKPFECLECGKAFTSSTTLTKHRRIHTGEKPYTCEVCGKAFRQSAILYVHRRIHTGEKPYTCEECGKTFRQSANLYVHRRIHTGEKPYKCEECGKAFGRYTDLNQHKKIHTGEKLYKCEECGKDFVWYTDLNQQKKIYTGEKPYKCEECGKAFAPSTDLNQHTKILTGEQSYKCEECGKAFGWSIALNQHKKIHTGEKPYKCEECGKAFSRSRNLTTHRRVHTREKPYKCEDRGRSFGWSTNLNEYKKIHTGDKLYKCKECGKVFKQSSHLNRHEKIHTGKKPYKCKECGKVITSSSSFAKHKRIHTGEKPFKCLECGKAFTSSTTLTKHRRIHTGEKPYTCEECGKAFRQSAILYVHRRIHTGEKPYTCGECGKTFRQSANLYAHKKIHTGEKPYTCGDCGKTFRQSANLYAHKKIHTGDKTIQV
Chain of ZNF721 DBD1 (Q8TF20 17-449): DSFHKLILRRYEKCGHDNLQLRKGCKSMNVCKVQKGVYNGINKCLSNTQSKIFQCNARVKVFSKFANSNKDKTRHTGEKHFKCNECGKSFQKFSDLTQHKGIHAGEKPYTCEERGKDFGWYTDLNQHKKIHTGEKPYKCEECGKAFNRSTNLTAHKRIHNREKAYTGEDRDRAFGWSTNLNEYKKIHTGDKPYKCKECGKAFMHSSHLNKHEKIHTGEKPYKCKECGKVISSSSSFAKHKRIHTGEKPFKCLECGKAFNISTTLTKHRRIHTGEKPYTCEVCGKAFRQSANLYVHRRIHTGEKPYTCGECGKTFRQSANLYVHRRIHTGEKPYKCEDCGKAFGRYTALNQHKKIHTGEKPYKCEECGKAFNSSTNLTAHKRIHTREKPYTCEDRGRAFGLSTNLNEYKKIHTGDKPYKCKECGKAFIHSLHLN

Sequence	binding signal (ZNF721 full-length) [relative 10-mer count]	binding signal (ZNF721 DBD1) [relative 10-mer count]	binding signal (ZNF721 DBD2) [relative 10-mer count]
GAAAAGCAGC	0.106	0.00147	0.125
CCACCCCCTC	0.182	0.00982	0.00312
ATGGGTGGGG	0.109	0.00427	0.00372
GCCCCGCCCC	0.124	0.00436	0.00156
CCCCACCCTC	0.21	0.00986	0.00599
CACCCCCCTC	0.127	0.00633	0.00479
CCCTCACCCC	0.193	0.00862	0.00276
CACCGCCCCC	0.171	0.00803	0.003
CCCAACCCCA	0.132	0.00459	0.00372
CCACTCCCCC	0.12	0.00436	0.00144
CCCACCCACA	0.171	0.00688	0.00959
GAAAAAAACA	0.2	0.00289	0.165
ACCCCGACCC	0.102	0.00284	0.0012
CCCCCCAGCC	0.118	0.00505	0.00228
CCCTCACCAC	0.104	0.00482	0.00587
AGGGTGGTGG	0.142	0.00642	0.00455
CCGACCCCCC	0.153	0.00541	0.00108
CGCCCCCCGC	0.12	0.00472	0.00384
ACCGCCACCC	0.111	0.00335	0.00192
CAGCGTCTCC	0.299	0.00174	0.722
GCCACCCCCA	0.107	0.00326	0.00216
CCCACCGTCC	0.105	0.00449	0.00395
AAGCAGCATG	0.115	0.0017	0.137
CACCCACCTC	0.109	0.00518	0.00312
ACCCCGCCCC	0.188	0.00569	0.00192
CCCCCCGCAC	0.115	0.00372	0.00348
CCCAACCACC	0.17	0.00752	0.00539
CCTCCCCGCC	0.138	0.00697	0.00923
AGGAAAAAAG	0.114	0.0333	0.0182
GGGGTGGGCA	0.11	0.00381	0.00395
